According to PubChem BioAssay (NCI):
Compounds without any hit were thinned out: in the full panel of roughly 83,000, 20% have a hit.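 Treatment: one concentration, 48 hours, 96-well format. Scoring: percent growth, with anything below 10 considered active.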 The source made the active and inactive calls.

Experiments:
Assay in all cases: NCI-60 one-dose screen, 48 h (100 = growth as untreated, 0 = no growth, -100 = all killed)
SK-MEL-2 melanoma = details: 10 µM unless noted
EKVX NSCLC = details: 10 µM unless noted
SN12C renal = details: 10 µM unless noted
UO-31 renal = details: 10 µM unless noted
TK-10 renal = details: 10 µM unless noted
ACHN renal = details: 10 µM unless noted
CAKI-1 renal = details: 10 µM unless noted
A498 renal = details: 10 µM unless noted
MOLT-4 leukemia = details: 10 µM unless noted
SR leukemia = details: 10 µM unless noted
RPMI-8226 leukemia = details: 10 µM unless noted
OVCAR-8 ovarian = details: 10 µM unless noted
OVCAR-5 ovarian = details: 10 µM unless noted
OVCAR-4 ovarian = details: 10 µM
SK-OV-3 ovarian = details: 10 µM unless noted
IGROV1 ovarian = details: 10 µM unless noted
OVCAR-3 ovarian = details: 10 µM unless noted
HS 578T breast = details: 10 µM unless noted
NCI/ADR-RES ovarian = details: 10 µM unless noted
CCRF-CEM leukemia = details: 10 µM unless noted

Measured: growth

Cc1ccc(-c2cc(O)c(-c3ccc(C)cc3C)cc2O)c(C)c1
active: SR leukemia 7.1%
inactive: SK-MEL-2 melanoma 91.8% | EKVX NSCLC 56.6% | SN12C renal 68.9% | UO-31 renal 64.5% | TK-10 renal 79.1% | ACHN renal 73.2% | CAKI-1 renal 39.7% | A498 renal 94.3% | MOLT-4 leukemia 31.7% | RPMI-8226 leukemia 37.2% | OVCAR-8 ovarian 47.7% | OVCAR-5 ovarian 96.9% | OVCAR-4 ovarian 41.2% | SK-OV-3 ovarian 82.7% | IGROV1 ovarian 86.9% | OVCAR-3 ovarian 67.8% | HS 578T breast 87.9% | NCI/ADR-RES ovarian 52.2%

CN(C)C(=S)Sc1ccc([N+](=O)[O-])cc1[N+](=O)[O-]
active: ACHN renal -44.4% | CCRF-CEM leukemia 4.55% | MOLT-4 leukemia 0.177% | SR leukemia 7.64% | IGROV1 ovarian 1.54%
inactive: SK-MEL-2 melanoma 57.8% | EKVX NSCLC 82.4% | SN12C renal 41.8% | UO-31 renal 16.7% | TK-10 renal 67.8% | A498 renal 80.5% | RPMI-8226 leukemia 27.7% | OVCAR-8 ovarian 18.7% | OVCAR-5 ovarian 72.9% | OVCAR-4 ovarian 20.8% | SK-OV-3 ovarian 93.1% | HS 578T breast 97.5% | NCI/ADR-RES ovarian 40.8%

CN(C)CCOc1ccc(/C(=C(/CCCl)c2ccccc2)c2ccccc2)cc1
inactive: SK-MEL-2 melanoma 48.5% | EKVX NSCLC 30% | SN12C renal 23.7% | UO-31 renal 26.5% | TK-10 renal 49.8% | ACHN renal 30.1% | CAKI-1 renal 30.8% | A498 renal 65.7% | OVCAR-8 ovarian 26.7% | OVCAR-5 ovarian 47% | OVCAR-4 ovarian 32.9% | SK-OV-3 ovarian 33.6% | IGROV1 ovarian 30.5% | OVCAR-3 ovarian 12.9% | NCI/ADR-RES ovarian 14.1%
active: MOLT-4 leukemia -4.84% | SR leukemia -17% | RPMI-8226 leukemia -11.4%

O=S(=O)(c1ccc(N/N=C\c2ccccc2Cl)cc1)c1ccc(N/N=C/c2ccccc2Cl)cc1
active: RPMI-8226 leukemia -16.1%
inactive: SK-MEL-2 melanoma 89.1% | EKVX NSCLC 84.5% | SN12C renal 87.2% | UO-31 renal 63.7% | TK-10 renal 110% | ACHN renal 82.7% | CAKI-1 renal 62.2% | A498 renal 94.2% | MOLT-4 leukemia 65.1% | SR leukemia 88.5% | OVCAR-8 ovarian 86.5% | OVCAR-5 ovarian 82.6% | OVCAR-4 ovarian 84.1% | SK-OV-3 ovarian 98% | IGROV1 ovarian 73.8% | HS 578T breast 83% | NCI/ADR-RES ovarian 84.5%

CCCc1cc2cc(-n3nc(C)c4c3CC(C)(C)CC4=O)cc(NC3CCSCC3)c2c(=O)[nH]1
inactive: SK-MEL-2 melanoma 71.6% | EKVX NSCLC 76.4% | SN12C renal 39.8% | UO-31 renal 61% | TK-10 renal 43.4% | ACHN renal 38.5% | A498 renal 71.4% | CCRF-CEM leukemia 100% | MOLT-4 leukemia 49.8% | SR leukemia 33.8% | RPMI-8226 leukemia 49.9% | OVCAR-8 ovarian 79% | OVCAR-5 ovarian 97% | OVCAR-4 ovarian 97.5% | IGROV1 ovarian 74.1% | OVCAR-3 ovarian 87% | HS 578T breast 79.2% | NCI/ADR-RES ovarian 82.2%

COc1ccc(C=C2c3ccccc3-c3ccccc32)cc1
inactive: SK-MEL-2 melanoma 54.9% | EKVX NSCLC 66.8% | SN12C renal 61.6% | UO-31 renal 54.3% | TK-10 renal 68.6% | ACHN renal 58.4% | A498 renal 15.7% | CCRF-CEM leukemia 57.7% | MOLT-4 leukemia 52.3% | SR leukemia 23.4% | RPMI-8226 leukemia 68.2% | OVCAR-8 ovarian 67.1% | OVCAR-5 ovarian 92.4% | OVCAR-4 ovarian 80.2% | SK-OV-3 ovarian 60.6% | IGROV1 ovarian 58.3% | OVCAR-3 ovarian 18% | HS 578T breast 56.3% | NCI/ADR-RES ovarian 20.2%

CC[C@]1(O)CC2CN(CCc3c([nH]c4ccccc34)[C@@](C(=O)OC)(c3cc4c(cc3OC)N(C=O)[C@H]3[C@@](O)(C(=O)OC)[C@H](OC(C)=O)[C@]5(CC)C=CCN6CC[C@]43[C@@H]65)C2)C1 (stereo partly drawn)
inactive: SK-MEL-2 melanoma 18.8% | EKVX NSCLC 47.4% | SN12C renal 26.6% | UO-31 renal 56.3% | TK-10 renal 74.2% | ACHN renal 34.4% | CAKI-1 renal 48.9% | MOLT-4 leukemia 21.6% | SR leukemia 13% | OVCAR-8 ovarian 13.2% | OVCAR-5 ovarian 32.2% | OVCAR-4 ovarian 43% | IGROV1 ovarian 39.4% | NCI/ADR-RES ovarian 11.3%
active: A498 renal -17.9% | SK-OV-3 ovarian 4.03% | OVCAR-3 ovarian -49.2%

COC(=O)C(=Cc1ccccc1[N+](=O)[O-])C(=O)OC
inactive: SK-MEL-2 melanoma 73.5% | EKVX NSCLC 51.4% | SN12C renal 51.1% | UO-31 renal 31.2% | TK-10 renal 14.7% | ACHN renal 48.7% | A498 renal 69.1% | OVCAR-8 ovarian 49.8% | OVCAR-5 ovarian 56.6% | OVCAR-4 ovarian 21.6% | SK-OV-3 ovarian 69.7% | IGROV1 ovarian 37.9% | HS 578T breast 34.5% | NCI/ADR-RES ovarian 21.9%
active: CCRF-CEM leukemia -1.09% | MOLT-4 leukemia 4.68% | SR leukemia -22.3% | RPMI-8226 leukemia -18.6% | OVCAR-3 ovarian -17.9%

COc1ccc(C(=O)/C=C/c2ccccn2)c(O)c1
active: SR leukemia -1.93% | RPMI-8226 leukemia 6.35%
inactive: SK-MEL-2 melanoma 89.6% | EKVX NSCLC 94.2% | SN12C renal 77.8% | UO-31 renal 53.1% | TK-10 renal 92.4% | ACHN renal 45% | CAKI-1 renal 61.3% | A498 renal 91.3% | MOLT-4 leukemia 74.2% | OVCAR-8 ovarian 92.6% | OVCAR-5 ovarian 96.3% | OVCAR-4 ovarian 92.1% | SK-OV-3 ovarian 98.6% | IGROV1 ovarian 46.8% | HS 578T breast 87.5% | NCI/ADR-RES ovarian 94%

O=[N+]([O-])c1cc(CCl)ccc1OCCBr
inactive: SK-MEL-2 melanoma 106% | EKVX NSCLC 104% | SN12C renal 99.7% | UO-31 renal 80.8% | TK-10 renal 101% | ACHN renal 107% | A498 renal 91.9% | CCRF-CEM leukemia 86.6% | MOLT-4 leukemia 109% | SR leukemia 102% | RPMI-8226 leukemia 93.5% | OVCAR-8 ovarian 101% | OVCAR-5 ovarian 108% | OVCAR-4 ovarian 97% | SK-OV-3 ovarian 102% | IGROV1 ovarian 107% | OVCAR-3 ovarian 105% | HS 578T breast 108% | NCI/ADR-RES ovarian 110%

CC(C)(C)c1cc(C(=O)Nc2cc3ccccc3cc2C(=O)NCCN)cc(C(C)(C)C)c1
active: SK-MEL-2 melanoma -48.8% | EKVX NSCLC -72.9% | SN12C renal -64.8% | UO-31 renal -85.6% | TK-10 renal -85.9% | ACHN renal -92.3% | A498 renal -90.7% | CCRF-CEM leukemia -49.6% | MOLT-4 leukemia -38.6% | SR leukemia -58.9% | RPMI-8226 leukemia -47.8% | OVCAR-8 ovarian -37.1% | OVCAR-5 ovarian -58.4% | OVCAR-4 ovarian -81.6% | IGROV1 ovarian -55% | OVCAR-3 ovarian -96% | HS 578T breast -36.6% | NCI/ADR-RES ovarian -62.3%

Nc1cccc2c1C(=O)c1cccc(NC(=O)c3ccccc3)c1C2=O
active: EKVX NSCLC 2.26% | UO-31 renal 9.99% | OVCAR-3 ovarian -41.1% | NCI/ADR-RES ovarian -31.1%
inactive: SK-MEL-2 melanoma 33.4% | SN12C renal 47.1% | TK-10 renal 32.1% | ACHN renal 41.5% | CAKI-1 renal 12% | A498 renal 16.7% | MOLT-4 leukemia 41% | SR leukemia 15.1% | RPMI-8226 leukemia 15.2% | OVCAR-8 ovarian 34.4% | OVCAR-5 ovarian 57.6% | OVCAR-4 ovarian 53% | SK-OV-3 ovarian 20.4%

CC(C)c1ccc(C(=O)Nc2sc3c(c2C#N)CCC(=O)C3)cc1
inactive: A498 renal 24.6% | OVCAR-8 ovarian 13.7% | OVCAR-5 ovarian 11.1% | SK-OV-3 ovarian 20.8% | IGROV1 ovarian 18.4% | HS 578T breast 25.4%
active: SK-MEL-2 melanoma -20.1% | EKVX NSCLC 7.96% | SN12C renal 4.66% | UO-31 renal -97% | TK-10 renal 0.974% | CAKI-1 renal -44.3% | CCRF-CEM leukemia 1.37% | MOLT-4 leukemia 0.0788% | SR leukemia -11.7% | RPMI-8226 leukemia -35.2% | OVCAR-4 ovarian -78% | OVCAR-3 ovarian -33.4% | NCI/ADR-RES ovarian 3.12%

CCN1c2ccccc2C(Cl)(c2ccc(N(C)C)cc2)c2ccccc21
inactive: SK-MEL-2 melanoma 81.5% | EKVX NSCLC 69.1% | SN12C renal 46.1% | UO-31 renal 57.6% | TK-10 renal 62.8% | CAKI-1 renal 62.9% | A498 renal 135% | CCRF-CEM leukemia 17% | SR leukemia 22.6% | OVCAR-8 ovarian 17.9% | OVCAR-5 ovarian 107% | OVCAR-4 ovarian 75.2% | OVCAR-3 ovarian 23.2% | HS 578T breast 102% | NCI/ADR-RES ovarian 85.8%
active: RPMI-8226 leukemia -28.8% | IGROV1 ovarian -20.3%

CCCCCCCCCCCCCC[n+]1cccc(C(N)=O)c1
inactive: UO-31 renal 62% | TK-10 renal 24% | CAKI-1 renal 15.5% | A498 renal 61.1% | OVCAR-8 ovarian 18% | OVCAR-5 ovarian 44.2% | OVCAR-4 ovarian 14.5% | SK-OV-3 ovarian 23.3% | NCI/ADR-RES ovarian 105%
active: SK-MEL-2 melanoma -12.1% | EKVX NSCLC -16.2% | SN12C renal 1.56% | MOLT-4 leukemia -31% | SR leukemia -25.9% | RPMI-8226 leukemia -51.2% | OVCAR-3 ovarian -32.4%

CCN(CC)c1ccc2cc(C(Nc3ccc(Br)c(C(F)(F)F)c3)c3nnnn3C(C)(C)C)c(=O)oc2c1 (stereo not drawn)
inactive: SK-MEL-2 melanoma 89.9% | EKVX NSCLC 87.7% | SN12C renal 90.4% | UO-31 renal 74% | TK-10 renal 83.9% | CAKI-1 renal 85% | A498 renal 67.6% | CCRF-CEM leukemia 92.1% | MOLT-4 leukemia 69.6% | SR leukemia 98.8% | RPMI-8226 leukemia 87.1% | OVCAR-8 ovarian 91.5% | OVCAR-5 ovarian 92% | SK-OV-3 ovarian 84.7% | IGROV1 ovarian 106% | OVCAR-3 ovarian 104% | HS 578T breast 79.6% | NCI/ADR-RES ovarian 93.8%
